Source: PubChem
An excerpt weighted towards active compounds, which were near 2.8% of everything screened.
STAT3 binder: STAT3 (human) binding | calls only | Small molecule microarray, His-STAT3 binding, anti-His fluorescence | P40763 | AID 624138 | actives 0.2% (n = 17,000);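 active = compounds whose four printed spots each show fluorescence over background unusually high for their array block, chance value under 7%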
c-Myc SMM: binders of human c-Myc. P01106. small molecule microarray, His-c-Myc binding, anti-His fluorescence. calls only. actives 1.5% (n = 17,000). AID 624141;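 active = spot fluorescence over background with P-value below 7% in all four replicate spots, showing protein binding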;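 note: score is binary with 100 for all four spots passing and 0 otherwise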
Target sequence (P01106 whole entry, looked up): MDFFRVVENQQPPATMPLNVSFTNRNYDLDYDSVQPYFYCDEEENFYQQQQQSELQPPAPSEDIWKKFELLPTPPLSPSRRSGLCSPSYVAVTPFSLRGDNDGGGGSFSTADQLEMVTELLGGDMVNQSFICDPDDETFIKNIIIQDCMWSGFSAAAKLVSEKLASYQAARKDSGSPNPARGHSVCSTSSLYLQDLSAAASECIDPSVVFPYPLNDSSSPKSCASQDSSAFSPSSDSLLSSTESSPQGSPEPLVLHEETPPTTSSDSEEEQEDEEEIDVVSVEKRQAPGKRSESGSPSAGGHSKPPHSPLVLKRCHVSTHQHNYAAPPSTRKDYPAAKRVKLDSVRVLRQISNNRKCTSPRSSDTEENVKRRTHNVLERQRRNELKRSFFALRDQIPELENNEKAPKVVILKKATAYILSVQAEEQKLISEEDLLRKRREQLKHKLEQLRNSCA
NFkB SMM: binders of human NF-kappa-B p105. P19838. Small molecule microarray, anti-His fluorescence binding. calls only. actives 1.3% (n = 17,000);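 active = spot fluorescence over background significantly raised, with a chance value under 7% in all four replicate spots of the compound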;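 note: probe protein is his-tagged human p50 processed subunit at 1 µg/ml; raw spot fluorescence signals with no normalization applied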
mut p53 react: re-activators of the mutant p53 pathway; SW480 PUMA-promoter luciferase, p53 mutant reactivation; activation, % at 9.98 µM; actives 1.5% (n = 28,000); AID 624151; in the data active = activation above about 52%
mut p53 SMM: binds human mutant p53 on microarray | actives 0.4% (n = 17,000) | small molecule microarray binding, anti-GST fluorescence | calls only;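 active = compounds whose four printed spots each glow above background more than chance allows, each with a p-value under 7%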
Numbers without * were called inactive; i = inactive; / = not tested or not shown; + = active, no number.

SMILES	STAT3 binder	c-Myc SMM	NFkB SMM	mut p53 react	mut p53 SMM
C[C@H](CO)N1C[C@H](C)[C@H](CN(C)C(=O)C2CCCCC2)OCCCC[C@H](C)Oc2ccc(NS(=O)(=O)c3ccccc3)cc2C1=O	+	i	i	-16	i
C[C@@H]1CCCCO[C@@H](CN(C)C(=O)Nc2ccc(C(F)(F)F)cc2)[C@H](C)CN([C@@H](C)CO)C(=O)c2cc(NC(=O)c3ccncc3)ccc2O1	i	+	+	/	i
Cn1c(SCCCN2C(=O)c3cccc4cccc(c34)C2=O)nnc1-c1cccs1	/	/	/	35	/
C[C@H](CO)N1C[C@H](C)[C@@H](CN(C)CC2CCCCC2)OCCCC[C@H](C)Oc2ccc(NC(=O)Nc3cccc4ccccc34)cc2C1=O	i	i	+	/	i
CC(NS(=O)(=O)c1ccccc1)C(=O)Nc1ccccc1Sc1ccccc1 (configuration not stated)	/	/	/	-5	/
COC(=O)[C@]1(Cc2ccccc2)N=C(c2ccc(OCCCO)cc2)O[C@@H]1c1ccccc1N=[N+]=[N-]	i	i	+	/	+
Nc1ncnc2c1c1nc3ccccc3nc1n2CCc1ccccc1	/	/	/	17	/
N#C/C(N)=C(\C#N)N=Cc1ccc(C#N)cc1	/	/	/	41	/
CC1=C(C(=O)Nc2ccccc2C)C(c2ccccc2OCc2ccccc2)n2ncnc2N1 (configuration not stated)	/	/	/	-12	/
COc1ccc(C(=O)n2nc(-c3ccc(Cl)cc3)nc2NCc2ccco2)cc1OC	/	/	/	80*	/
COc1ccc(C)cc1S(=O)(=O)N(C)CC(=O)Nc1cccc(C(F)(F)F)c1	/	/	/	-4	/
COc1cc(OC)cc(C(=O)NCc2nc(-c3ccccc3)no2)c1	/	/	/	-2	/
O=C(O)COc1cccc(-c2nc3ccccc3s2)c1	/	/	/	-43	/
O=c1c(C=Nc2ccccc2)c(O)c2c(n1-c1ccccc1)CCCC2	/	/	/	-13	/
CS(=O)(=O)N(CC(=O)O)c1ccc(C23CC4CC(CC(C4)C2)C3)cc1	i	+	i	3	i
O=C(c1ccccc1Cl)n1nc(-c2ccccc2)nc1NCc1ccco1	/	/	/	26	/
COc1cccc(NC(=O)/C=C/c2ccc(Cl)cc2)c1	i	i	i	94*	i
COCCOC(=O)N1C(=O)[C@@]2(c3cc(C#CCC(C(=O)OC)C(=O)OC)ccc31)[C@H](c1ccc(OCCO)cc1)N1[C@H](c3ccccc3)[C@H](c3ccccc3)OC(=O)[C@H]1[C@@H]2C(=O)N1CCN(c2ncccn2)CC1	i	i	+	/	i
Cc1ccc(NC(=O)COc2ccc(I)cc2)c(C(=O)O)c1	i	i	i	-16	i
COc1ccccc1Nc1nc(N)nc(CSc2ncccn2)n1	i	i	i	86*	i
COC(=O)C(CC#Cc1ccc2c(c1)[C@]1(C(=O)N2)[C@H](C(=O)N2CCCCCCC2)[C@H]2C(=O)O[C@H](c3ccccc3)[C@H](c3ccccc3)N2[C@@H]1c1ccccc1OCCO)C(=O)OC	i	i	+	/	i
CC(C)=CCC[C@](C)(O[C@@H]1O[C@H](CO[C@@H]2O[C@@H](CO)[C@H](O)[C@H]2O)[C@@H](O)[C@H](O)[C@H]1O)[C@H]1CC[C@]2(C)C1[C@H](O)CC1[C@@]3(C)CC[C@H](O[C@@H]4O[C@H](CO)[C@@H](O)[C@H](O)[C@H]4O[C@@H]4O[C@H](CO)[C@@H](O)[C@H](O)[C@H]4O)C(C)(C)C3CC[C@]12C (some centres not stated)	i	+	+	9	i
Cn1c(SCC(=O)Nc2ccccc2C(F)(F)F)nnc1-c1ccco1	/	/	/	10	/
COc1cccc(OC)c1C(=O)Nc1ccc(C(=O)NCC2CCCO2)cc1 (configuration not stated)	i	i	i	-23	i
C=CC[C@]1(C(=O)NCCCOC)COC(c2ccc(OCCCO)cc2)=N1	i	+	+	/	i
SMILES	STAT3 binder	c-Myc SMM	NFkB SMM	mut p53 react	mut p53 SMM
COC(=O)CSc1nc2sc3c(c2c(=O)n1Cc1ccccc1)CCCC3	i	i	i	-2	i
Oc1c(C(Nc2ccccn2)c2c(F)cccc2Cl)cc(Cl)c2cccnc12 (configuration not stated)	/	/	/	-63	/
Cc1noc(C)c1S(=O)(=O)N(C)C[C@H]1OCCCC[C@@H](C)Oc2ccc(N(C)C)cc2C(=O)N([C@@H](C)CO)C[C@@H]1C	+	+	+	7	i
C[C@@H]1CN([C@@H](C)CO)C(=O)c2cc(NC(=O)Nc3ccc(F)cc3)ccc2O[C@@H](C)CCCCO[C@H]1CN(C)C(=O)Cc1ccccc1	i	+	+	-27	i
CC(=O)c1ccc(NC(=O)CSc2nc(C)cc(C)c2C#N)cc1	i	i	i	140*	i
CCCN(C)C[C@H]1OCCCC[C@@H](C)Oc2ccc(NS(=O)(=O)c3ccc(OC)cc3)cc2C(=O)N([C@H](C)CO)C[C@@H]1C	i	i	i	-3	i
COc1ccc(C2CC(=O)c3ccc(OC)cc3O2)cc1 (configuration not stated)	i	i	i	97*	i
O=C(CSc1ncnc2scc(-c3ccc(Cl)cc3)c12)NCC1CCCO1 (configuration not stated)	i	i	i	12	i
CC(C)n1cnc2c(NCc3ccccc3)nc(NCCO)nc21	/	/	/	92*	/
CCCc1ccc(-c2cc(C(=O)NCc3cccnc3)c3ccccc3n2)cc1	/	/	/	106*	/
O=C(NCc1ccccn1)c1cc(-c2ccccc2)on1	i	i	i	93*	i
C[C@H]1CN([C@@H](C)CO)C(=O)c2cccc(NC(=O)Nc3ccc4c(c3)OCO4)c2O[C@@H]1CN(C)C	/	/	/	58*	/
N#Cc1ccc(-c2cccs2)nc1SCC(=O)Nc1sc2c(c1C#N)CCCC2	i	+	i	6	i
COc1cc(NC(=O)Cn2cnc3c2c(=O)n(C)c(=O)n3C)cc(OC)c1OC	/	/	/	-11	/
COc1ccccc1OCC(=O)Nc1cccc(-c2nc3ccccc3s2)c1	/	/	/	67*	/
COc1ccc(-c2nc3cc(C(C)C)ccc3o2)cc1NC(=O)COc1ccc(C)cc1	/	/	/	64*	/
Cn1ccc2cc(NC(=O)Nc3cccnc3)ccc21	i	i	i	80*	i
COc1ccc(OC)c(NC(=O)COc2cc(C)c(Br)c(C)c2)c1	/	/	/	8	/
C[C@@H]1CN([C@@H](C)CO)C(=O)c2cc(NC(=O)Cc3ccccc3)ccc2O[C@@H](C)CCCCO[C@@H]1CN(C)C(=O)CCC(F)(F)F	i	i	i	3	i
CC1CCc2c(sc3ncnc(SCC(=O)NC4CCCCC4)c23)C1 (configuration not stated)	/	/	/	-7	/
CC(C)c1nnc(NC(=O)CC(NC(=O)c2ccccc2)c2ccccc2)s1 (configuration not stated)	/	/	/	14	/
Cc1c(Cl)c(C(F)(F)F)nn1CCCNC(=O)Nc1cccc([N+](=O)[O-])c1	i	i	i	19	i
COc1cc2oc(-c3ccccc3)cc(=O)c2c(O)c1OC	i	i	i	3	i
CC(=O)C(C)Sc1ncnc2sc(-c3ccccc3)cc12 (configuration not stated)	/	/	/	73*	/
COCCNc1ncnc2c1cnn2-c1cccc(C)c1	i	i	i	101*	i
COc1cc2c(cc1OC)CN(C(=O)[C@H]1[C@@H]3C(=O)O[C@@H](c4ccccc4)[C@@H](c4ccccc4)N3[C@@H](c3ccccc3OCCO)[C@]13C(=O)Nc1ccc(C#CC4=CCCCC4)cc13)CC2	i	i	+	/	i
